Binding signal data for 39 sequences are collected here from publication PMC5700166.

Sequence of GST-Hu-p50 (P19838 7-356): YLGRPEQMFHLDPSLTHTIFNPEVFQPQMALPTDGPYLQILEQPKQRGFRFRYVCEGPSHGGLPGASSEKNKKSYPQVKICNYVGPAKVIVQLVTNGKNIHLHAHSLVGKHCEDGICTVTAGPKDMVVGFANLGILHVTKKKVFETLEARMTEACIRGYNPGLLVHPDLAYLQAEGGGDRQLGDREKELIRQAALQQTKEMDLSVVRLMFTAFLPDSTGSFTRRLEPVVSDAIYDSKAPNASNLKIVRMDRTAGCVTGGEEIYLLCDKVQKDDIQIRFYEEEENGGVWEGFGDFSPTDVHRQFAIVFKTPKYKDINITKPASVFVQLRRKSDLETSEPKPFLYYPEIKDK

This assay addresses GST-Hu-p50 (Homo sapiens, UniProt P19838 7-356). The assay can be described thus: protein-binding microarray (PBM); PBM: ~300 nM protein, 6 mM HEPES pH 7.8, 80 mM KCl, 0.5 mM EDTA, 0.5 mM EGTA, 6% glycerol, 35 ng/ul poly-dIdC, 1% milk, 1 h, room temperature; Ap Aiptasia and Nv Nematostella (sea anemones) / Co Capsaspora / Aq Amphimedon (sponge) / Dm Drosophila / Hu human; RHD is the Rel homology domain; high values mean tight binding. The note with it: dsDNA, one strand shown.
In the case of “CCGATTAACATCACCGTTTAGGTTGATGTTAATCGGGTCTTGATTCGCTTGACGCTGCTG”, the binding signal worked out at 1.22 z-score.

The sequence “CCGATTAACATCAGGAAAAACCATGATGTTAATCGGGTCTTGATTCGCTTGACGCTGCTG” returned a binding signal of 1.05 z-score.

For the sequence “CCGATTAACATCAGGGGAACTCATGATGTTAATCGGGTCTTGATTCGCTTGACGCTGCTG”, the binding signal amounted to 4.82 z-score.

Regarding “CCGATTAACATCACCCATTTCCGTGATGTTAATCGGGTCTTGATTCGCTTGACGCTGCTG”, the binding signal was 1.88 z-score.

With “CCGATTAACATCAGGGGAACTAATGATGTTAATCGGGTCTTGATTCGCTTGACGCTGCTG”, the binding signal amounted to 4.28 z-score.

For “CCGATTAACATCACCGTTTAAGCTGATGTTAATCGGGTCTTGATTCGCTTGACGCTGCTG”, the binding signal turned out to be 1.15 z-score.

The sequence “CCGATTAACATCAATAAATTTCCTGATGTTAATCGGGTCTTGATTCGCTTGACGCTGCTG” yielded a binding signal of 1.15 z-score.

The sequence “CCGATTAACATCATGAAGACCCCTGATGTTAATCGGGTCTTGATTCGCTTGACGCTGCTG” displayed a binding signal of 1.77 z-score.

As for “CCGATTAACATCACCTATTCCCCTGATGTTAATCGGGTCTTGATTCGCTTGACGCTGCTG”, the binding signal amounted to 5.12 z-score.

In the case of “CCGATTAACATCAGGACTATCCCTGATGTTAATCGGGTCTTGATTCGCTTGACGCTGCTG”, the binding signal was found to be 1.81 z-score.

Consider “CCGATTAACATCAATCAGCGGGGTGATGTTAATCGGGTCTTGATTCGCTTGACGCTGCTG”, for which the binding signal was 1.52 z-score.

In turn, “CCGATTAACATCAAAGTTTTCCCTGATGTTAATCGGGTCTTGATTCGCTTGACGCTGCTG” displayed a binding signal of 4.49 z-score.

The sequence “CCGATTAACATCAAAGATTTCCCTGATGTTAATCGGGTCTTGATTCGCTTGACGCTGCTG” displayed a binding signal of 4.86 z-score.

As for “CCGATTAACATCACCAAATTTCCTGATGTTAATCGGGTCTTGATTCGCTTGACGCTGCTG”, the binding signal turned out to be 1.31 z-score.

On to “CCGATTAACATCACCCATTCCCCTGATGTTAATCGGGTCTTGATTCGCTTGACGCTGCTG”, for which the binding signal worked out at 5.05 z-score.

In turn, “CCGATTAACATCAATTTAGACGGTGATGTTAATCGGGTCTTGATTCGCTTGACGCTGCTG” showed a binding signal of 1.58 z-score.

The sequence “CCGATTAACATCAAATTTCCAGGTGATGTTAATCGGGTCTTGATTCGCTTGACGCTGCTG” came in with a binding signal of 1.2 z-score.

Regarding “CCGATTAACATCAAACTTTTCCCTGATGTTAATCGGGTCTTGATTCGCTTGACGCTGCTG”, the binding signal was 3.53 z-score.

Regarding “CCGATTAACATCAGGGCAAAAAATGATGTTAATCGGGTCTTGATTCGCTTGACGCTGCTG”, the binding signal stood at 1.45 z-score.

“CCGATTAACATCAATGGAATTCCTGATGTTAATCGGGTCTTGATTCGCTTGACGCTGCTG” yielded a binding signal of 1.48 z-score.

Sequence “CCGATTAACATCACCGGATTTCCTGATGTTAATCGGGTCTTGATTCGCTTGACGCTGCTG” yielded a binding signal of 2.28 z-score.

The sequence “CCGATTAACATCAAAAATTTCCGTGATGTTAATCGGGTCTTGATTCGCTTGACGCTGCTG” gave a binding signal of 1.34 z-score.

With “CCGATTAACATCAATAAAATTCCTGATGTTAATCGGGTCTTGATTCGCTTGACGCTGCTG”, the binding signal worked out at 1.02 z-score.

In turn, “CCGATTAACATCAGGACAATCCCTGATGTTAATCGGGTCTTGATTCGCTTGACGCTGCTG” registered a binding signal of 1.84 z-score.

For the sequence “CCGATTAACATCAATAGTTCCCCTGATGTTAATCGGGTCTTGATTCGCTTGACGCTGCTG”, the binding signal worked out at 5.26 z-score.

Sequence “CCGATTAACATCAGGAAGGCCCCTGATGTTAATCGGGTCTTGATTCGCTTGACGCTGCTG” had a binding signal of 2.59 z-score.

For the sequence “CCGATTAACATCAAATTCCCACGTGATGTTAATCGGGTCTTGATTCGCTTGACGCTGCTG”, the binding signal came out at 2.98 z-score.

Take “CCGATTAACATCAGGTAATTACCTGATGTTAATCGGGTCTTGATTCGCTTGACGCTGCTG”: the binding signal worked out at 3.47 z-score.

“CCGATTAACATCACCCCATCTCGTGATGTTAATCGGGTCTTGATTCGCTTGACGCTGCTG” came in with a binding signal of 1.44 z-score.

In turn, “CCGATTAACATCAGGCGGTAAGGTGATGTTAATCGGGTCTTGATTCGCTTGACGCTGCTG” yielded a binding signal of 1.29 z-score.

“CCGATTAACATCAGGTAACCCCATGATGTTAATCGGGTCTTGATTCGCTTGACGCTGCTG” gave a binding signal of 1.35 z-score.

As to “CCGATTAACATCAAGAGTTCCCCTGATGTTAATCGGGTCTTGATTCGCTTGACGCTGCTG”, the binding signal came to 5.23 z-score.

Turning to “CCGATTAACATCACACCCCAACATGATGTTAATCGGGTCTTGATTCGCTTGACGCTGCTG”, the binding signal amounted to 1.05 z-score.

In turn, “CCGATTAACATCAAATTTTTCCCTGATGTTAATCGGGTCTTGATTCGCTTGACGCTGCTG” came in with a binding signal of 4.48 z-score.

The sequence “CCGATTAACATCAGAGTTTTCCCTGATGTTAATCGGGTCTTGATTCGCTTGACGCTGCTG” yielded a binding signal of 3.99 z-score.

“CCGATTAACATCACGGAAATTTCTGATGTTAATCGGGTCTTGATTCGCTTGACGCTGCTG” yielded a binding signal of 1.83 z-score.

“CCGATTAACATCAGGGGATACCCTGATGTTAATCGGGTCTTGATTCGCTTGACGCTGCTG” had a binding signal of 5.1 z-score.

Consider “CCGATTAACATCAGGGAAGGACCTGATGTTAATCGGGTCTTGATTCGCTTGACGCTGCTG”, for which the binding signal came out at 1.18 z-score.

Sequence “CCGATTAACATCAGGAAACACCCTGATGTTAATCGGGTCTTGATTCGCTTGACGCTGCTG” came in with a binding signal of 3.48 z-score.
